For 17 compounds, outcome and AC50 results are on record in PubChem BioAssay (EPA / NIEHS).

In experiment [1] the target is Estrogen receptor (Homo sapiens) (UniProt P03372). The experiment can be described thus: CCTE_Deisenroth_AIME_96WELL_LUC_Active: CCTE's 96-well Estrogen Receptor Transactivation Assay with AIME metabolic competence (ERTA luciferase; metabolism positive), Deisenroth Lab (AID 2284023). In short, it runs like this:
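Metabolism-positive mode: induced rat hepatic S9 in alginate microspheres conditions test solutions (0.002 - 200 uM, 10 points) for 2 hours. VM7Luc4E2 ER luciferase reporter cells then exposed 24 h; positive-direction fit against 17beta-estradiol, n=4 typical.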

Experiment [2] has the same target. The experiment can be described thus: CCTE_Deisenroth_AIME_96WELL_LUC_Inactive: CCTE's 96-well Estrogen Receptor Transactivation Assay without AIME metabolic competence (ERTA luciferase; metabolism negative), Deisenroth Lab (AID 2284025). In short, it runs like this: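 Metabolism-negative arm: chemicals (0.002–200 uM, 10 points) incubated 2 h with alginate-water microspheres, then medium moved onto VM7Luc4E2 cells for 24 h luciferase read-out. Positive direction vs 17beta-estradiol; n≥4 experiments.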

A short description of experiment [3]: CCTE_Deisenroth_AIME_384WELL_CTox_Active: Cytotoxicity Assessment (CTOX) in CCTE's 384-well Estrogen Receptor Transactivation Assay with AIME metabolic competence (metabolism positive), Deisenroth Lab (AID 2284037).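 Also: chemicals first conditioned 2 h by alginate-bound induced rat liver S9 before cells; activity means signal loss indicating cell death.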 An outline of the steps: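 VM7Luc4E2 breast cells received medium pre-incubated 2 h with chemical over alginate microspheres holding induced male Sprague Dawley rat liver S9; viability read 24 h later by protease-substrate fluorescence. Loss of signal, bidirectional fit, 0.002–200 uM.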

The nature of experiment [4]: CCTE_Shafer_MEA_dev_firing_rate_mean: CCTE's Neural Network Formation Assay for Mean Firing Rate, Shafer Lab (AID 2284031; active = hit-call score of the fitted dose curve at least 0.9, where 1 is the maximum; inactive = score below 0.9). An outline of the steps: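 Spike frequency (spikes/recording length, averaged over active electrodes) was recorded on days 5, 7, 9 and 12 and collapsed to AUC; rat cortical cultures received compound continuously over 12 days of network development.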

The nature of experiment [5]: CCTE_Shafer_MEA_dev_per_burst_spike_percent: CCTE's Neural Network Formation Assay for Percent of Spikes in a Burst, Shafer Lab (AID 2284032; active = hit-call score of the fitted dose curve at least 0.9, where 1 is the maximum; inactive = score below 0.9). In short, it runs like this: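 Value is trapezoidal AUC over recordings on days 5, 7, 9 and 12 of the well-mean fraction of spikes falling in single-electrode bursts; rat cortical cultures exposed continuously from plating, treatment renewed DIV 5 and 9, fitted downward against DMSO.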

Experiment [6] concerns the target Estrogen receptor (Homo sapiens) (UniProt P03372). The experiment can be described thus: CCTE_Deisenroth_AIME_384WELL_LUC_Active: CCTE's 384-well Estrogen Receptor Transactivation Assay with AIME metabolic competence (ERTA luciferase; metabolism positive), Deisenroth Lab (AID 2284030). An outline of the steps: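 Estrogenic luciferase signal in VM7Luc4E2 cells is measured at 24 hour, after chemicals have been preconditioned 2 hours with PB/BNF-induced rat hepatic S9 in alginate. Gain of signal is fitted relative to 17beta-estradiol, across 0.002 - 200 uM.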

The target is the same in experiment [7]. Briefly: CCTE_Deisenroth_AIME_384WELL_LUC_Inactive: CCTE's 384-well Estrogen Receptor Transactivation Assay without AIME metabolic competence (ERTA luciferase; metabolism negative), Deisenroth Lab (AID 2284038).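 Also: hits raise estrogen receptor luciferase signal so potencies reflect agonists.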 In short, it runs like this:
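VM7Luc4E2 ER transactivation, luciferase bioluminescence after 24 h, using medium pre-incubated 2 h with S9-free alginate microspheres. Concentrations 0.002–200 uM; gain of signal fitted relative to 17beta-estradiol.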

A short description of experiment [8]: CCTE_Deisenroth_AIME_96WELL_CTox_Active: Cytotoxicity Assessment (CTOX) in CCTE's 96-well Estrogen Receptor Transactivation Assay with AIME metabolic competence (metabolism positive), Deisenroth Lab (AID 2284028). An outline of the steps: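 Cytotoxicity in VM7Luc4E2 breast cells after 24 h exposure to medium from a 2 h metabolic pre-incubation with induced rat hepatic S9 in alginate microspheres; fluorescent live-cell protease readout, 10-point series 0.002–200 uM, n=4.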

A short description of experiment [9]: CCTE_Deisenroth_AIME_96WELL_CTox_Inactive: Cytotoxicity Assessment (CTOX) in CCTE's 96-well Estrogen Receptor Transactivation Assay without AIME metabolic competence (metabolism negative), Deisenroth Lab (AID 2284029). An outline of the steps: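 Metabolism-negative mode: alginate-water lids without rat S9, 2 h pre-incubation of 10-point series (0.002 - 200 uM). Conditioned medium on VM7Luc4E2 cells 24 h; loss of fluorescent live-cell protease signal marks cytotoxicity.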

Experiment [10] can be described thus: CCTE_Shafer_MEA_acute_burst_duration_mean: CCTE's Neural Acute Assay for Mean Burst Duration, Shafer Lab (AID 2284014; active = hit-call score of the fitted dose curve at least 0.9, where 1 is the maximum; inactive = score below 0.9;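 also: hits are decreases in mean burst duration relative to DMSO controls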). In short, it runs like this: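 Acute exposure of mature rat cortical networks (DIV 13 or 15) grown on microelectrode arrays to 0.03-40 uM compound. Mean burst duration compared with the 40-min pre-dose baseline over a 40-min post-dose recording at 37 C.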

A short description of experiment [11]: CCTE_Shafer_MEA_acute_interburst_interval_mean: CCTE's Neural Acute Assay for Mean Interburst Interval, Shafer Lab (AID 2284016; active = hit-call score of the fitted dose curve at least 0.9, where 1 is the maximum; inactive = score below 0.9;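 also: percent change of mean interburst interval versus each well's own pre-dose baseline; curves fitted for decrease in interburst interval relative to DMSO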). In short, it runs like this:
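Rat primary cortical neurons on 48-well MEAs at DIV 13 or 15 were exposed acutely to 0.03-40 uM. Spikes detected at 8x rms noise, 37 C. Mean interburst interval from 40 min recordings expressed as percent change from 40 min pre-treatment baseline.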

Experiment [12] is described as follows: CCTE_Shafer_MEA_acute_burst_percentage_mean: CCTE's Neural Acute Assay for Percentage of Spikes in a Burst, Shafer Lab (AID 2284017; active = hit-call score of the fitted dose curve at least 0.9, where 1 is the maximum; inactive = score below 0.9;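 also: curve fitted for loss of signal so potency reflects decreased burst percentage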). An outline of the steps: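 Primary rat cortical neurons on 48-well MEA plates, treated on DIV 13 or 15 at 0.03-40 uM. Spikes detected at 8x rms noise at 37C; percent change from 40-min baseline to 40-min post-dose recording, fitted versus DMSO.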

Experiment [13] is described as follows: CCTE_Shafer_MEA_acute_burst_percentage_std: CCTE's Neural Acute Assay for Standard Deviation of Burst Percentage, Shafer Lab (AID 2284018; active = hit-call score of the fitted dose curve at least 0.9, where 1 is the maximum; inactive = score below 0.9;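 also: fitted in the negative direction so actives lower burst percentage SD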). An outline of the steps:
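Primary rat cortical neurons on 16-electrode MEA wells were recorded 40 min at baseline (DIV 13 or 15), then 40 min after compound (0.03-40 uM), at 37 C. Well value is SD across electrodes of spikes-in-bursts/total spikes; endpoint is percent change, DMSO-referenced.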

Experiment [14] can be described thus: CCTE_Shafer_MEA_acute_per_network_burst_spike_number_mean: CCTE's Neural Acute Assay for Average Number of Spikes in a Network Burst, Shafer Lab (AID 2284019; active = hit-call score of the fitted dose curve at least 0.9, where 1 is the maximum; inactive = score below 0.9). An outline of the steps: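 Acute exposure of rat primary cortical networks (DIV 13/15) on MEAs; adaptive spike detection at 8x rms noise, 37 C. Percent change in spikes per network burst after 40 min with compound (0.03-40 uM), negative direction vs DMSO.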

Experiment [15] can be described thus: CCTE_Shafer_MEA_acute_per_network_burst_spike_number_std: CCTE's Neural Acute Assay for Standard Deviation of Number of Spikes in a Network Burst, Shafer Lab (AID 2284020; active = hit-call score of the fitted dose curve at least 0.9, where 1 is the maximum; inactive = score below 0.9;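 also: fitted for decrease in spike-number SD versus DMSO so actives lower it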). In short, it runs like this: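 Acute MEA exposure, rat cortical neurons, 0.03-40 uM. Per-well % change versus own baseline; DMSO as negative control.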
Experiment [16] in a line: CCTE_Shafer_MEA_acute_per_network_burst_electrodes_number_mean: CCTE's Neural Acute Assay for Mean Number of Electrodes in a Network Burst, Shafer Lab (AID 2284021; active = hit-call score of the fitted dose curve at least 0.9, where 1 is the maximum; inactive = score below 0.9;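 also: curves fitted for decreases only so hits reduce electrodes per burst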). In short, it runs like this:
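Percent change from baseline in average electrode count per network burst, rat cortical cultures on 48-well MEAs; 40-min recordings each side of exposure, DIV 13 or 15; threshold 8x rms noise; DMSO as negative control.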

Experiment [17] can be described thus: CCTE_Shafer_MEA_acute_cross_correlation_area: CCTE's Neural Acute Assay for Area of Cross Correlation, Shafer Lab (AID 2284024; active = hit-call score of the fitted dose curve at least 0.9, where 1 is the maximum; inactive = score below 0.9;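 also: area under pooled inter-electrode spike cross-correlation near zero lag as percent change from own baseline; curves fitted for loss of cross-correlation area so actives lower synchrony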). In short, it runs like this: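 Extracellular recordings from cultured rat cortical neurons measure network synchrony as cross-correlation area; each well's post-compound value (0.03-40 uM, 40 min) is compared with its own 40 min baseline to give percent change.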

The nature of experiment [18]: CCTE_Shafer_MEA_acute_cross_correlation_HWHM: CCTE's Neural Acute Assay for Cross Correlation at Half Width at Half Maximum, Shafer Lab (AID 2284026; active = hit-call score of the fitted dose curve at least 0.9, where 1 is the maximum; inactive = score below 0.9;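 also: percent change per well from pre-dose baseline in spike cross-correlogram half width; hits are a decrease in cross-correlogram half width relative to DMSO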). In short, it runs like this:
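Percent change in cross-correlogram half width at half maximum, narrower meaning more synchrony, was derived per well from paired 40-min recordings before and during exposure to 0.03-40 uM compound in rat cortical cultures at 37 C.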

A short description of experiment [19]: CCTE_Shafer_MEA_acute_synchrony_index: CCTE's Neural Acute Assay for Synchrony, Shafer Lab (AID 2284027; active = hit-call score of the fitted dose curve at least 0.9, where 1 is the maximum; inactive = score below 0.9;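 also: network synchrony index of spontaneous spiking in primary rat cortical neurons on MEAs; fitted for loss of signal so actives lower synchrony relative to DMSO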). In short, it runs like this: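 The synchrony index is taken as percent change per well between a 40 min baseline and a 40 min recording with compound (0.03–40 uM), at 37C. Rat cortical cultures on multiwell MEAs at DIV 13 or 15, spike threshold 8× rms noise.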

Molecules are shown by their SMILES. Records with an inconclusive call do not appear. The source made the active and inactive calls. The calls were made as follows, unless noted: active = hit-call score of the fitted dose curve at least 0.9, where 1 is the maximum; inconclusive = response in the unintended direction; inactive = score below 0.9.

Estrogen receptor (Homo sapiens), sequence (P03372 whole entry, looked up): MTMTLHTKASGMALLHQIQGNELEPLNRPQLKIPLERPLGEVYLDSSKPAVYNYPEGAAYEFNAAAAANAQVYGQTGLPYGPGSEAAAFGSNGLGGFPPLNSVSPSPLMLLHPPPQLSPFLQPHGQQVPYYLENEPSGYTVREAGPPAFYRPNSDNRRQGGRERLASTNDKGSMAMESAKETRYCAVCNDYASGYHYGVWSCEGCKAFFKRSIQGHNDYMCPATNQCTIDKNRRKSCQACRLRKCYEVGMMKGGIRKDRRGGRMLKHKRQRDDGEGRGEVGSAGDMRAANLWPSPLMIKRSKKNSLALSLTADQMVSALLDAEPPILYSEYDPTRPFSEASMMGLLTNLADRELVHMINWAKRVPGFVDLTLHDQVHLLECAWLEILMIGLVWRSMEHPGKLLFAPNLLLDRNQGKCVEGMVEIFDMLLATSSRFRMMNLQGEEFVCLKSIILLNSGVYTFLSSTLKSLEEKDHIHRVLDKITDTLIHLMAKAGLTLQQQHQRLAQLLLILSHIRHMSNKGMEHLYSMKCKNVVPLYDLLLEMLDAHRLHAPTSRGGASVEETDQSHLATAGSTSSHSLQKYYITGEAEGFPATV

Consider `CCCCCCCCOC(=O)c1ccccc1C(=O)OCCCCCCCC`, for which the compound was called inactive in [1]. The AC50 in [2] was 2.22 µM (active).
Regarding `Cc1ccccc1CO[C@@H]1C[C@@]2(C(C)C)CC[C@]1(C)O2`, the compound was called inactive in experiment [3].
Take `O=S(=O)(O)C(F)(F)C(F)(F)C(F)(F)C(F)(F)F`: the result in experiment [4] and in experiment [5] was inactive.
As for `C[C@]12CCC(=O)C=C1CC[C@@H]1[C@@H]2CC[C@@]2(C)[C@H]1CC[C@]2(C)O`, the figures for the AC50 in experiment [6] and in [7] were 1.8 µM (active) and 1.63 µM (active), respectively.
Consider `Nn1cnnc1`, for which the call in experiment [6] and in experiment [7] was inactive.
As for `O=S(=O)(O)C(F)(F)C(F)(F)C(F)(F)C(F)(F)C(F)(F)C(F)(F)F`, the compound was classed as inactive in [6], in experiment [4], in experiment [5], in experiment [3] and in [7].
On to `c1cc2ccc3cccc4ccc(c1)c2c34`, for which the compound was classed as inactive in [1], in [8], in [9], in experiment [6], in experiment [4] and in experiment [5]. Further, the call in experiment [3] and in experiment [7] was inactive. The AC50 in experiment [2] is 42.1 µM (active).
For the compound `Cc1cc2c3c(c1)C(c1ccccc1)=N[C@@H](NC(=O)c1ccncc1)C(=O)N3CC2`, the call in experiment [6] and in experiment [7] was inactive.
As to `Clc1ccc(Cl)cc1`, the result in [6] and in experiment [7] was inactive.
For `Cc1ccccc1O`, the call in experiment [6] and in experiment [7] was inactive.
As for `CCC(=O)O[C@H]1CC[C@H]2[C@@H]3CCC4=CC(=O)CC[C@]4(C)[C@H]3CC[C@]12C`, the compound was classed as inactive in experiment [6], in [3] and in [7].
With `Sc1ccccc1`, the compound was called inactive in [6] and in [7].
`Cc1cccc([N+](=O)[O-])c1`: the compound was called inactive in [6], in experiment [3] and in experiment [7].
On to `C1CC2OC2CC1C1CO1` (stereo not given), for which the outcome in experiment [6] and in experiment [7] was inactive.
Take `C[C@]12CCC(=O)C=C1CC[C@@H]1[C@@H]2CC[C@]2(C)C(=O)CC[C@@H]12`: the compound was called inactive in experiment [6], in experiment [3] and in experiment [7].
Regarding `CC(c1ccc(O)cc1)(c1ccc(O)cc1)c1ccc(O)cc1`, the outcome in experiment [10], in experiment [11], in [14], in [15], in experiment [16] and in [17] was inactive. Further, the concentration at half-maximal activity (AC50) in [12] was 29.6 µM (active); in [13], 32.9 µM (active); in experiment [18], 33.4 µM (active); in [19] it was 28.8 µM (active).
`CCOCCOC(C)=O`: the result in [6], in experiment [3] and in experiment [7] was inactive.
